A selection: hits, their analogues and other compounds. The true share with any hit is near 2.4%.
Prx2 Sm inh – blocks S. mansoni peroxiredoxin 2 enzymatic activity. S. mansoni Prx2 activity coupled to TGR/GSH (TGR is thioredoxin glutathione reductase), NADPH fluorescence loss, qHTS. Potency, µM. 65,000 compounds, 0.07% hits
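Coupled assay in which S. mansoni TGR passes NADPH reducing equivalents via glutathione to Prx2, which reduces H2O2. Compounds were preincubated 15 min at room temperature with 25 nM TGR/50 nM Prx2 mix. Kinetic NADPH fluorescence loss (ex 365/em 450 nm) was monitored.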
Anthrax LT inh – blocks cellular internalization of anthrax lethal toxin; Cells, anthrax lethal toxin internalization, FRET ratio (460/530); Potency, µM (top dose mostly 40 µM), for the others: at the highest dose activity change, negative = inhibition, actives largely listed as inhibitors; 70,000 compounds, 0.67% hits; AID 912; also: % is scaled to controls: 0 for no effect and ±100 for the full control effect; nearly all actives have a fitted effect of over 50% in size
AmpC det inh – inhibitors of E. coli AmpC beta-lactamase with detergent; P00811; purified AmpC, nitrocefin hydrolysis with detergent; Potency, µM (series often up to 28.7 µM), inactives show at the highest dose activity change, negative = inhibition; 71,000 compounds, 0.09% hits; AID 584; active = well fitted curve in the direction sought with a large enough effect; inconclusive = small, poorly fitted or top-dose-only effect; also: % is scaled to controls: 0 for no effect and ±100 for the full control effect
Target sequence (P00811 whole entry, looked up): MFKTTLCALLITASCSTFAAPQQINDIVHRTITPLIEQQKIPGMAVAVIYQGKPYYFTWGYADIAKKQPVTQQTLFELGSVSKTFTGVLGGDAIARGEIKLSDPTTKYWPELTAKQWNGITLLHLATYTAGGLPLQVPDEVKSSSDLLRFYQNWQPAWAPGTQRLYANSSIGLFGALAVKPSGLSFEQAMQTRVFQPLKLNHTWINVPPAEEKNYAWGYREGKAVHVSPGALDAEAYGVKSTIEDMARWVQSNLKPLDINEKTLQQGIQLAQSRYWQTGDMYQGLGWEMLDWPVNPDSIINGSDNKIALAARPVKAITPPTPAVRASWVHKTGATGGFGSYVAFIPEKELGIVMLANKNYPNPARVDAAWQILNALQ
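E. coli AmpC (5.3 nM) in 20 mM phosphate pH 7.0 with 0.01% Triton X-100, preincubated 15 min RT with compound; nitrocefin (2 uL of 800 uM stock) hydrolysis followed by 480 nm absorbance every 20 s over 4 min.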
AmpC inh no det – blocks E. coli AmpC beta-lactamase in absence of detergent. AmpC nitrocefin hydrolysis, absorbance 480 nm, no detergent. Potency, µM (top dose mostly 28.7 µM), without a hit: at the highest dose activity change, negative = inhibition. 71,000 compounds, 1.8% hits. AID 585; also: % of control where 0% means no effect
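AmpC, 20 mM phosphate pH 7.0; 15 min cpd preinc, RT; start with nitrocefin (800 uM stock); A480 kinetic read, 20 s intervals, 4 min. No-enzyme wells = negative control.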
An asterisk follows results filed as active; ? = inconclusive; · = no result shown; [ ] = another dose, or the depositor's remark. Unless noted, calls follow the shape of the full dose curve. Potency is read from the fitted curve at half-maximal effect.

SMILES	Prx2 Sm inh	Anthrax LT inh	AmpC det inh	AmpC inh no det
CCCn1c(OC)nc2c1c(=O)n(C)c(=O)n2C	>57	4%	8%	4µM*[single pt active]
Cc1sc2ncnc(Sc3nnnn3-c3ccccc3)c2c1C	>57	-2%	-2%	7%
O=[As](O)(O)c1ccc(Cc2ccc([As](=O)(O)O)cc2)cc1	0.17*	?	-2%[5.75 µM]	12%[5.75 µM]
Cc1cc(NC(=O)c2cc(-c3cccs3)nc3ccccc23)no1	>57	?	5%	4µM*[single pt active]
Cc1cccc(CNc2cc(-c3cccnc3)ncn2)c1	>57	20%	11%	23%
CCOC(=O)Cc1csc(-n2sc3ccccc3c2=O)n1	>57	3.2µM*	9%	6%
COCCCNC(=O)Cn1ncc2c(=O)oc3ccccc3c21	>57	11%	-2%	-2%
COc1ccc(CNc2ncncc2-c2ccccc2C(F)(F)F)c(OC)c1	>57	5%	1%	50%
CCNc1ncc2nc(C)c(=O)n(-c3ccc(OC)cc3)c2n1	>57	-29%	-4%	15%
CCc1ccccc1S(=O)(=O)Cc1ccc(C(=O)NC(C)C)o1	>57	-12%	5%	13%
COc1ccc2nc(NC(=O)C3CCN(S(=O)(=O)c4cccc5nsnc45)CC3)sc2c1	>57	13µM*	1%	7%
COc1ccc(NC(=O)CCCN2C(=O)C3C4C=CC(C4)C3C2=O)c(OC)c1 (configuration not stated)	>57	3%	6%	21%
O=C(c1cccc(F)c1)N1CCC[C@@]2(CCN(Cc3ccccc3)C2)C1	>57	-9%	-2%	8%
Cc1ccc(OC2C(O)COC2/C=C/C#Cc2ccc(C(C)(C)C)cc2)cc1 (configuration not stated)	·	-26%[8 µM]	·	·
COc1cccc(-c2nn(C)c3sc(C(=O)NCc4ccco4)cc23)c1	>57	-12%	-7%	49%
COCC(=O)N1CCC2(CCN(Cc3nccs3)CC2)CC1	>57	11%	-2%	-1%
COc1ccc(NC(=O)Nc2cccc(C)n2)cc1	>57	-13%	10%	4µM*[single pt active]
CCCCCCCC/C=C\CCCCCCCC(=O)NCCc1ccc(O)c(O)c1	>57	?	-8%	10µM*
CC(C)=CCC/C(C)=C/COc1c2ccoc2cc2oc(=O)ccc12	>57	?	14%	13µM*
O=C(COC(=O)C1CCN(S(=O)(=O)c2cccs2)CC1)c1ccc2c(c1)OCCO2	>57	0%	-3%	-17%
O=C(O)c1cc[c]([Hg][Cl])cc1	0.44*	?	-8%	-10%
C=C(C)CSc1nc(N)c(C#N)c(-c2ccc(C)cc2)c1C#N	>57	?	19%	6.3µM*
CCO[C@H](c1cc(OC)cc([N+](=O)[O-])c1OC)[C@H](C)/C=C\CC(=O)OC	·	3%[8 µM]	·	·
CC(C)[C@H](CO)Nc1nc(Nc2cccc(Cl)c2)c2ncn(C(C)C)c2n1	>57	13µM*	13%	107%
O=C(NCCN1CCOCC1)c1cc(-c2ccc(Cl)cc2)on1	>57	?	10%	33%
SMILES	Prx2 Sm inh	Anthrax LT inh	AmpC det inh	AmpC inh no det
C[C@H](N)C1CCC(C(=O)Nc2ccncc2)CC1 (some centres not stated)	>57	6%	-1%	-10%
CCOC(=O)c1cnc2c(C#N)c(C)nn2c1C	>57	-5%	-5%	-7%
O=C(N[C@@H](Cc1ccccc1)C(=O)CCl)OCc1ccccc1	>57	16µM*	-5%	-2%
CCCCCCCCCCCCC/C=C\[C@@H](O)[C@H](CO)NC(C)=O	>57	16µM*	-9%	81%
COc1ccc2c(c1)[n+]([O-])c(/C(C)=N/NC(N)=S)c(C)[n+]2[O-]	>57	0%[8 µM]	-2%[5.75 µM]	2%[5.75 µM]
O=C(/C=C/N1CCOCC1)c1ccc(-c2ccccc2)cc1	·	?	-2%	13µM*
Cc1cnc(NC(=O)CCCSc2nc3ccccc3s2)s1	>57	18%	-4%	13µM*
O=C(c1ccco1)N1CCCC(c2nc(-c3ccc(S(=O)(=O)NCc4ccccc4)cc3)no2)C1 (configuration not stated)	>57	13µM*	-4%	1%
COc1ccccc1CNc1nc(-c2ccc(N(C)C)cc2)nc2ccccc12	>57	?	5%	-5%
C[C@@H]1[C@H]2C=C[C@@H]1[C@@H](c1c3ccc(=O)c(O)c-3oc3c(O)c(O)ccc13)[C@@H]2C(=O)O	>57	?	2µM*	2.5µM*
CC(C)CC(C(=O)Nc1oc(-c2ccco2)c(-c2ccco2)c1C#N)N1C(=O)c2ccccc2C1=O (configuration not stated)	>57	?	18%	5µM*
CC1CCN(c2nncc3ccccc23)CC1	>57	-3%	-2%	2%
CCNc1ncc2nc(-c3ccc(F)cc3)c(=O)n(C)c2n1	>57	?	0%	8%
O=C(Cn1ncc2c(=O)oc3ccccc3c21)N1CCCc2ccccc21	>57	-4%	-2%	15%
COc1cccc2c1C(=O)c1c(O)c3c(c(O)c1C2=O)C[C@](O)(C(=O)CO)C[C@@H]3O[C@H]1C[C@H](N)[C@@H](O)[C@H](C)O1	>57	0%[8 µM]	-2%[5.75 µM]	2%[5.75 µM]
COc1ccccc1N1CCN(C(=O)c2sc3nc(-c4ccc(F)cc4)cn3c2C)CC1	>57	16µM*	13%	126%
CN(C)c1ncc2nc(-c3cccs3)c(=O)n(CCC#N)c2n1	>57	?	2%	4%
CC1=C(C(=O)OCc2ccccc2)C(c2cccnc2)n2ncnc2N1 (configuration not stated)	>57	2%	-2%	6%
O=C(CCCN1CCC2(CC1)C(=O)N(CCc1ccc(N=C=S)cc1)CN2c1ccccc1)c1ccc(F)cc1	>57	?	-5%	31%
CCCCN(CC)CCNC(=O)c1cc2c(=O)n(C)c3ccccc3c2n1C	>57	5µM*	10%	4µM*[single pt active]
CSc1ccccc1NC(=O)c1ccncc1	>57	-2%	1%	5%
CCOc1ccccc1CNC(=O)c1cc2occc2n1C	>57	-28%	?	10µM*[single pt active]
C=CC(C)(C)c1[nH]c2ccccc2c1C1=C(O)C(=O)C(c2c[nH]c3c(CC=C(C)C)cccc23)=C(O)C1=O	>11	25µM*	?	?
COCCCNCC(=O)Nc1ccc(OC(F)(F)F)cc1	>57	-28%	-6%	3%
CC(C)C[C@H]1C(=O)N2CCC[C@@H]2[C@]2(O)O[C@](NC(=O)[C@H]3C=C4c5cccc6[nH]cc(c56)C[C@H]4N(C)C3)(C(C)C)C(=O)N12	>57	?	0%	106%
SMILES	Prx2 Sm inh	Anthrax LT inh	AmpC det inh	AmpC inh no det
COc1ccc(C(=O)CSc2nnc(-c3cc4ccccc4cc3O)n2Cc2ccco2)cc1	>57	?	15%	10µM*
O=C(CCCCn1c(=O)[nH]c2ccccc2c1=O)NC1CCN(Cc2ccccc2)CC1	>57	-14%	15%	3.2µM*[single pt active]
O=C(Nc1nc(-c2cccs2)c(-c2ccccc2)s1)c1ccco1	>57	13µM*	-7%	-22%
CC1(C)S[C@@H]2[C@H](NC(=O)Cc3ccccc3)C(=O)N2[C@@H]1C(=O)O	>57	-1%[8 µM]	-3%[5.75 µM]	5%[5.75 µM]
O=C(Nc1cccc(F)c1)N1CC2(CCN(C(=O)c3ccco3)CC2)C1	>57	-13%	-3%	11%
O=C(Nc1ccc(Cc2ccncc2)cc1)c1ccc(Br)o1	>57	-15%	-4%	3%
COc1cc(C(=O)N(CCc2ccccc2)C2CC3CCC(C2)N3C)cc(OC)c1OC (configuration not stated)	>57	-13%	-4%	-10%
O=C1OC(NC(=O)c2ccccc2)C(n2cc(CO)nn2)=C1Cl (configuration not stated)	>57	13µM*	-4%	-8%

Screens as filed in PubChem.
